RORgamma inh = blocks mouse ROR gamma transcriptional activity | P51450 | Drosophila S2 Gal4-RORgamma UAS-luciferase reporter, 20 h | Potency, µM (top dose mostly 53.6 µM), inactives show at the top dose activity change, negative = inhibition, actives largely listed as inhibitors | 310,000 compounds, 5.4% hits | AID 2551; note: nearly all actives have a fitted effect of over 60% in size
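Stable Schneider cell line, Gal4 DNA-binding domain fused to ROR gamma, UAS-luciferase. Cmpd 1 hr RT → CuSO4 700 uM final → 20 hr RT → luciferase reagent 10 min → luminescence.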
VP16 counter = Gal4-VP16 reporter inhibition counter-screen; Potency, µM (series often up to 53.6 µM), for inactives: at the highest dose activity, negative = inhibition, hits mostly inhibitors; Drosophila S2 Gal4-VP16 UAS-luciferase, luminescence, 20 h; 310,000 compounds, 3.5% hits;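 note: Gal4-VP16 expression switched on by copper sulfate through the metallothionein promoter; nearly all actives have a fitted effect of over 50% in size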
TDP1 inh = TDP1 (human) enzyme inhibition; recombinant TDP1, AlphaScreen DNA substrate cleavage; Potency, µM (doses to about 130 µM), for the others: top-dose activity change, negative = inhibition, usual class: inhibitors; 350,000 compounds, 0.28% hits; note: nearly all actives have a fitted effect of over 40% in size
Target sequence (Q9NUW8 whole entry, looked up): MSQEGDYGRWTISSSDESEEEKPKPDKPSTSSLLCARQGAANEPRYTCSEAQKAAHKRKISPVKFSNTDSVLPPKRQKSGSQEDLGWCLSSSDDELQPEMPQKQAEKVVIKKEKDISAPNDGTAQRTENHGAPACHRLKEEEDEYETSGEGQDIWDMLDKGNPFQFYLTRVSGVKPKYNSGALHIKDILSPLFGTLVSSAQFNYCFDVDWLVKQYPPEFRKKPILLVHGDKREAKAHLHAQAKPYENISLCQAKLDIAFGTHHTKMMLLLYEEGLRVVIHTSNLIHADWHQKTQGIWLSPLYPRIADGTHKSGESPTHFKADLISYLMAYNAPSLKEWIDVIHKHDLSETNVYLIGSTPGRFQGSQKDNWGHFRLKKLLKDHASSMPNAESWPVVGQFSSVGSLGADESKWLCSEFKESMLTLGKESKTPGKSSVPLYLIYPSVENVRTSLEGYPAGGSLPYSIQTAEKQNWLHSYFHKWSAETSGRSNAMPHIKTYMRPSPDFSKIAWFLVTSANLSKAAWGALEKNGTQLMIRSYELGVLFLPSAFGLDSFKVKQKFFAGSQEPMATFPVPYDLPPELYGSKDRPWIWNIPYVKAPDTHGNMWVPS
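Here, a 5' biotin and 3' phosphotyrosine-FITC DNA oligonucleotide reports Tdp1 activity: intact substrate bridges AlphaScreen beads, while cleavage leaves a 3' phosphate and drops signal. All incubations at room temperature.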
DT40 TDP1 CPT = growth inhibition of DT40 Tdp1-/-;hTDP1 cells with camptothecin (screen for TDP1 inhibitors). 420,000 compounds, 12% hits. Potency, µM (titrated, usually from 46.2 µM), inactives show at the highest dose activity change, negative = growth inhibition, actives largely listed as inhibitors. AID 686979. chicken DT40 Tdp1-/-;hTDP1 cells + 20 nM CPT, ATP luminescence, 48 h; note: nearly all actives have a fitted effect of over 55% in size
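Chicken DT40 Tdp1-/- cells complemented with human TDP1, 400 cells/well, exposed to compounds plus 20 nM camptothecin for at least 48 h at 37 C; viability read as ATP content by CellTiter-Glo luminescence.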
DT40 TDP1 no CPT = qHTS for Inhibitors of human tyrosyl-DNA phosphodiesterase 1 (TDP1): qHTS in cells in absence of CPT; Potency, µM (highest dose often 46.2 µM), for the others: at the top dose activity change, negative = growth inhibition, usual class: inhibitors; DT40 Tdp1-/- hTDP1 cells, no CPT, ATP luminescence, 48 h; 420,000 compounds, 15% hits; note: nearly all actives have a fitted effect of over 55% in size
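Growth of hTDP1-complemented DT40 Tdp1-knockout cells is measured by ATP luminescence after at least 48 hr compound exposure at 37 °C, with DMSO substituting for the 20 nM CPT used in the parallel screen.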
* hit, by the source's call; u = inconclusive; x = no result shown; ! = not active in a repeat; [ ] = another dose, or the depositor's remark. A selection: hits, their analogues and other compounds. The true share with any hit is near 19%. Calls come from the whole dose curve; as a rule, active = well fitted curve in the direction sought with a large enough effect; inconclusive = small, poorly fitted or top-dose-only effect, or another doubt; inactive = no such curve, though single readings can be large; an effect the other way counts as inactive or inconclusive. % is set by controls: 0 for no effect and ±100 for the full control effect; potency is the fitted concentration of half-maximal effect.

SMILES	RORgamma inh	VP16 counter	TDP1 inh	DT40 TDP1 CPT	DT40 TDP1 no CPT
CCN(CC)S(=O)(=O)c1ccc(C(=O)NCCc2ccccn2)cc1	28%	-10%	0%	9%	0%
O=C(Nc1ccc(Cl)cc1)Nc1cccc2nsnc12	92%	u	x	u	29µM*
CCOc1ccc(CCNC(=O)Cn2c(C)c3cnn(-c4ccccc4)c(=O)c3c2C)cc1	x	x	0%	-14%	-10%
CC(=O)Nc1cc(NC(C)=O)cc(-c2nc3ccccc3[nH]2)c1	1%	0%	6%	8.2µM*!	5.8µM*!
CCc1ccc(NC(=O)c2sc(-n3nc(C)c(Cc4ccc5c(c4)OCO5)c3C)nc2C)cc1	x	x	u	-3%	-20%
CCOc1ccccc1NC(=O)c1c(NCc2cccs2)sc2c1CCC(C)C2 (centres undefined)	x	x	1%	u	18µM*
COc1ccc(C(CNC(=O)c2cc3c(s2)CCC(C)C3)N2CCOCC2)cc1 (centres undefined)	x	x	2%	23µM*	u
O=C(Nc1ncc(S(=O)(=O)c2ccc([N+](=O)[O-])cc2)s1)c1cccnc1	-5%	-6%	8%	5.8µM*	18µM*
COc1ccc(NC(=O)Cc2ccccc2)cc1	5%	-16%	2%	u	-13%
Cc1ccc(N=C2C(=S)N(c3ccc(C)cc3)C(=N)N2/N=C/c2ccc(Cl)cc2)cc1	2.5µM*	3.2µM*	2%	26µM*	26µM*
O=c1cc(-c2ccc([N+](=O)[O-])cc2)c2cc3c(cc2[nH]1)OCCO3	31%	19%	1%	u	10µM*
COC(=O)c1ccc2c(=O)n(Cc3ccc(C(=O)NC(C)C)cc3)c(=S)[nH]c2c1	-15%	3%	5%	u	23µM*
O=C(NCC1CCCO1)C1CCCN(S(=O)(=O)c2ccc(F)cc2)C1 (centres undefined)	10%	-8%	0%	-1%	-6%
COc1ccc2[nH]c3c(NCCN(C(C)C)C(C)C)ncnc3c2c1	-32%	3%	5%	16µM*	18µM*
CC/C(=N/NC(=O)c1ccccc1O)c1c(C)[nH]n(-c2ccccc2)c1=O	x	x	x	2.1µM*	1.8µM*
O=C(Nc1ccc2oc(-c3ccccc3F)nc2c1)c1ccc2c(c1)OCCO2	36%	6%	0%	10µM*	15µM*
N#Cc1nc(-c2ccccc2Cl)oc1N1CCOCC1	-19%	-4%	11%	u	u
O=S1(=O)C2CC3C=CC2(O3)C(OCc2ccc(Cl)c(Cl)c2)C(Cc2ccccc2)N1Cc1ccc(Cl)c(Cl)c1 (centres undefined)	-1%	-8%	7%	x	x
CCOc1cccc(C(=O)NNC(=O)CCC(=O)O)c1	5%	1%	5%	-2%	-25%
CCCCC(=O)Nc1nc2c(s1)COc1ccccc1-2	u	-13%	x	-10%	u
O=C(Nc1nc2ccccc2s1)C1CCN(S(=O)(=O)c2cc([N+](=O)[O-])ccc2Cl)CC1	u	u	-9%	15µM*	15µM*
COc1ccc(S(=O)(=O)Nc2ncccc2C)c2ccccc12	12%	2%	x	5%	-13%
CC(C)Cn1c(N)c(C(=O)COC(=O)c2ccccc2C(=O)c2ccccc2)c(=O)n(C)c1=O	x	x	4%	16µM*	9.2µM*
O=C(OCC(=O)N1CCCC1)c1cccc(Br)c1	3%	-3%	0%	0%	3%
COC(=O)c1cc(NC(=O)COC(=O)CCc2c[nH]c3ccccc23)cc(C(=O)OC)c1	x	x	1%	-4%	-10%
SMILES	RORgamma inh	VP16 counter	TDP1 inh	DT40 TDP1 CPT	DT40 TDP1 no CPT
CCCCCCc1c(C)nc(-n2[nH]c(C)c(CCO)c2=O)[nH]c1=O	3.5µM*	16µM*	7%	u	u
O=C(CSc1oc(-c2ccc(F)cc2)nc1S(=O)(=O)c1ccccc1)NCC1CCCO1 (centres undefined)	5%	3%	0%	u	u
Cc1[nH]c2ccccc2c1/C=N/NC(N)=S	-39%	-9%	5%	-5%	7%
CCC(C(=O)NCc1cccc(Br)c1)n1nc(C)c2c(C)n(-c3ccccc3)nc2c1=O (centres undefined)	x	x	6%	23µM*	u
CC1Sc2ccc(S(=O)(=O)N3CCC(C(=O)Nc4ccc(Cl)cc4)CC3)cc2NC1=O (centres undefined)	u	u	1%	21µM*	9.2µM*
CC(=O)N1c2ccc(S(=O)(=O)N3CCN(c4cccc(Cl)c4)CC3)cc2CC1C (centres undefined)	x	x	0%	u	u
CCOC(=O)N1CCN(C(=O)CN(Cc2ccccc2)S(C)(=O)=O)CC1	2%	-1%	-6%	u	2%
Cc1ccc(SC[C@H](Cc2ccccc2)N2CCN(CCc3ccccc3)CCC2=O)cc1	32%	-10%	4%	u	u
Cc1cc(-c2ccccc2)nc(Oc2ccc(C(C)(C)C)cc2)c1S(C)(=O)=O	18%	-15%	2%	u	21µM*
COc1ccc(C(=O)NC2CCN(S(=O)(=O)c3ccc(C)cc3)CC2)cc1	10%	2%	x	-11%	3%
Clc1cccc(OCCCN2CCCC2)c1Cl	-5%	0%	-11%	-25%	u
Cc1cc(Cl)ccc1OCC(=O)NC1CCCC1	24%	17%	0%	12µM*	13µM*
Cc1ccc(S(=O)(=O)N/N=C(\c2ccccc2)c2cccnc2)cc1	16%	2%[10 µM]	5%	1%	2%
COc1cccc(/C=C/c2onc(C)c2S(=O)(=O)N2CCC(C(=O)N3CCC(C)CC3)CC2)c1	x	x	-2%	u	16µM*
O=C(Nc1ccc(N2CCN(C(=O)c3cccs3)CC2)cc1)c1ccco1	7%	-5%	x	5%	-9%
O=C(CSCc1ccccc1)N=Nc1c(O)[nH]c2ccccc12	12%	8%	6%	-2%	-28%
COc1ccc(/C=C/c2nnc(NC(=O)CSc3ccc(Cl)cc3)s2)cc1	-40%	-16%	3%	6.5µM*	16µM*
CCN(C(=O)C1CCC(CNS(=O)(=O)c2cccc3nsnc23)CC1)c1cccc(C)c1 (centres undefined)	x	x	7%	u	21µM*
CCCC1=NN(C(=O)Cc2ccc(OC)cc2)C(O)(C(F)(F)F)C1 (centres undefined)	13µM*	u	3%	u	u
COc1ccccc1NS(=O)(=O)c1ccc(O)cc1	25%	-6%	1%	u	u
CCC(C)C(NC(=O)OC(C)(C)C)C(=O)NC1COC2CC(n3cc(F)c(=O)[nH]c3=O)OC12 (centres undefined)	1%	-2%	10%	x	x
CSCCC(=O)N1CCCC(CNC(=O)c2ccc(-c3ccccc3)cc2)C1 (centres undefined)	27%	-17%	5%	u	u
Cc1ccc(C)c(OCCSc2nnc(C)c(=O)[nH]2)c1	u	0%	3%	-3%	u
COc1ccc(CN(C)CC(=O)Nc2ccc(Cl)cc2C(F)(F)F)c(OC)c1	12%	-3%	-8%	21µM*	16µM*
Cc1ccc(Cl)cc1N1CCN(C(=O)C2CCN(S(C)(=O)=O)CC2)CC1	-2%	2%	5%	u	5.8µM*

Screening data as filed in PubChem BioAssay.
